The campaign covered roughly 220,000 compounds. About 2,000 (0.91%) were called active. Another 2% or so got no clear call; they are omitted. Not all results are given here. Entries with a potency or affinity are not part of this list. A number with no mark means an inactive call. No stated cut-off is given here; in the data, inconclusive means inhibition above about 80% without an active follow-up result; inactive means below that; test concentration not stated here.
Assay: M. tuberculosis H37Rv growth inhibitors, H37Rv strain (AID 1626);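 further: bacteria incubated seven days before Alamar blue readout; 0% = bacteria only wells and 100% = bacteria with antibiotic wells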
Conditions: active compounds read high, concentration not given here

In order of falling inhibition:
1. COc1ccc2[nH]c3c(NCCC4=CCCCC4)ncnc3c2c1  50.8%
2. COc1ccccc1C(C[N+](=O)[O-])c1c(N)n(C)c(=O)n(C)c1=O (configuration not stated)  40.8%
3. COc1ccc(-c2csc(NC(=O)C3CC(=O)N(c4ccc5c(c4)OCCO5)C3)n2)cc1 (configuration not stated)  28%
4. CN1CCN(Cc2c(O)ccc3cc(Br)ccc23)CC1  21%
5. COc1ccc(Cn2c(C(C)C)nc3sc4ccccc4c(=O)c3c2=O)cc1  17.7%
6. Oc1ccc2ccccc2c1CN1CCCC1  12.7%
7. O=C(/C=C/c1cccc([N+](=O)[O-])c1)NCCSCc1ccc(Cl)cc1  11.2%
8. Cc1ccc2c(c1)C1CN(C)CCC1N2C(=O)c1cn(-c2ccccc2)nc1-c1ccccc1 (configuration not stated)  10.5%
9. CCOC(=O)COc1ccc(S(=O)(=O)NCc2ccco2)cc1  10.1%
10. O=C(/C=C/c1ccco1)Nc1nc(-c2ccccc2)cs1  9.68%
11. CC1CC1C(=O)Nc1nc(-c2ccc(Cl)s2)cs1 (configuration not stated)  9.3%
12. O=C(/C=C\c1ccco1)Nc1nc(-c2ccccc2)cs1  9.29%
13. CCN=C1NN=C(c2cc(C)n(Cc3ccco3)c2C)CS1  8.94%
14. COc1cccc2sc(NN)nc12  7.32%
15. O=C(NCc1cccs1)C(=O)NCC(c1ccco1)N1CCN(c2ccccc2F)CC1 (configuration not stated)  4.89%
16. CCN1C(=O)CC(c2ccco2)Sc2ccccc21 (configuration not stated)  4.45%
17. CCCCn1c(=O)[nH]c2ccccc21  3.85%
18. Cc1ccc(C(=O)Nc2nc(-c3cc(Cl)sc3Cl)cs2)cc1  3.4%
19. CCCNC(=O)C1CCN(S(=O)(=O)c2cccc3nonc23)CC1  3.34%
20. O=C(Nc1nccs1)c1cc(Cl)ccc1[N+](=O)[O-]  3.23%
21. COCCOc1ccc(C(F)(F)F)cc1NC(=O)c1ccc(C)cc1  2.93%
22. O=C(Nc1cccc(Cl)c1)/C(=C\c1cccnc1)NC(=O)c1ccco1  2.59%
23. CN(CCc1ccccn1)c1ncnc2[nH]ncc12  2.15%
24. COc1cc(C(C[N+](=O)[O-])c2c(N)n(C)c(=O)n(C)c2=O)ccc1O (configuration not stated)  1.8%
25. O=C(COc1ccccc1Br)Nc1ccccc1C(F)(F)F  1.69%
26. O=P(O)(O)C12CC3CC(CC(C3)C1)C2  1.57%
27. O=C(Nc1nc(-c2cc(Cl)sc2Cl)cs1)c1ccc(Br)s1  1.52%
28. C[C@@H](C(=O)Nc1nc(-c2ccccn2)cs1)N1C(=O)C2CCCCC2C1=O (some centres not stated)  1.46%
29. Cc1ccc(OCCNC(=O)c2cccc(Oc3ccc(C(F)(F)F)cc3[N+](=O)[O-])c2)cc1  1.39%
30. COc1cccc2sc(Nc3nc(-c4ccncc4)cs3)nc12  1.36%
31. COC(=O)CCn1nc(-c2ccc(Cl)cc2)c2ccccc2c1=O  0.44%
32. C/C(O)=C(\N=Nc1cc(C)ccc1O)C(N)=O  0.25%
33. CC(=O)Nc1ccc(C(=O)Nc2nc(-c3ccccn3)cs2)cc1  0.25%
34. CCOC(=O)C1(C)NC(c2ccc(OC)c(OC)c2)C2C(=O)N(CC)C(=O)C21 (configuration not stated)  -0.15%
35. CCOC(=O)c1ccc(NC(C)=O)c([N+](=O)[O-])c1  -0.43%
36. O=C(NCc1ccccn1)c1ccc(Br)s1  -0.44%
37. Cc1cccc([N+](=O)[O-])c1NC(=O)CN(Cc1ccccc1)Cc1ccccc1  -0.69%
38. COc1ccc(NC(=O)N/C=C/c2ccccc2)cc1  -0.86%
39. CC(=O)Nc1ccc(C(=O)NCC(=O)OCc2c(F)cccc2Cl)cc1  -1.08%
40. Cc1ccnc2nc(C(=O)Nc3nc(-c4ccccn4)cs3)nn12  -1.5%
41. O=C(CNC(=O)c1ccc(-c2ccccc2)cc1)OCc1c(Cl)cccc1Cl  -1.9%
42. CC(=O)Nc1ccc(-c2csc(NC(=O)C3CC(=O)N(c4ccc5c(c4)OCCO5)C3)n2)cc1 (configuration not stated)  -1.99%
43. CCN(CCCNC(=O)CN(C)S(=O)(=O)c1ccc2c(c1)CCC(=O)N2)c1cccc(C)c1  -2.39%
44. O=c1[nH]c2ccccc2n1CCCN1CCCCC1  -2.47%
45. CCCNc1ccc(C(=O)OCC)cc1[N+](=O)[O-]  -2.78%
46. O=C(NCc1ccc(F)cc1)C1CCCN(S(=O)(=O)c2cccc3nsnc23)C1 (configuration not stated)  -3.19%
47. O=c1c2[nH]c3ccccc3c2ncn1CCC1=CCCCC1  -3.83%
48. CCc1nc2sc3ccccc3c(=O)c2c(=O)n1CCOC  -3.87%
49. Cc1csc(NC(=O)c2ccc(Cl)cc2[N+](=O)[O-])n1  -4.05%
50. CC(C)(C)c1cc(C(=O)NCC(=O)OCC(=O)c2cccc([N+](=O)[O-])c2)cc(C(C)(C)C)c1  -4.29%
51. Cc1cc(C(=O)N2CCOCC2)c(C)o1  -4.61%
52. CC(C(=O)N1CCCC1)N1CCN(c2ccccc2O)CC1 (configuration not stated)  -5.08%
53. NC1=NC(=O)C(Cc2cc(Cl)ccc2Cl)S1 (configuration not stated)  -5.29%
54. COc1cc(S(N)(=O)=O)c(OC)cc1N  -5.42%
55. Cc1ccc(Cn2ccc(NC(=O)c3cc(C4CC4)on3)n2)cc1  -5.45%
56. CCNC(=S)NNC(=S)NCc1ccccc1  -6.54%
57. CCCOc1cccc(C2C(C(=O)c3ccco3)=C(O)C(=O)N2CCN(CC)CC)c1 (configuration not stated)  -7.15%
58. O=C(COC(=O)C1CCN(S(=O)(=O)c2cccs2)CC1)Nc1ccccc1Br  -7.27%
59. COc1ccc(N(C(=O)c2ccco2)C(C(=O)NC2CCCC2)c2ccc(N(C)C)cc2)cc1 (configuration not stated)  -10.8%
60. Cc1csc(NC(=O)C2CCCC2)n1  -11.7%
61. CC1CC1C(=O)Nc1nc(-c2ccccc2)cs1 (configuration not stated)  -12.6%
62. O=C(O)c1ccc(S(=O)(=O)c2ccc(Sc3ccc(C(=O)O)c(C(=O)O)c3)cc2)cc1  -20.9%

From PubChem BioAssay AID1626 (SRMLSC, 2009)
